Assay [1] can be described thus: qHTS assay for small molecules that induce genotoxicity in human embryonic kidney cells expressing luciferase-tagged ATAD5 (AID 651632). Further: nearly all actives have a fitted effect of over 15% in size. As to conditions: HEK293T ATAD5-luciferase induction, 16 h; series mostly up to 83.3 µM. A digest of the protocol: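 HEK293T cells carrying a luciferase reporter tagged to ATAD5 were exposed to compound or DMSO vehicle for 16 hr at 37C, 5% CO2. Amplite was added, and after 30 min at room temperature luciferase activity was read as a marker of ATAD5 induction.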

A short description of assay [2]: qHTS assay to test for compound auto fluorescence at 590 nm (red) in HepG2 cells (AID 720674). As to conditions: HepG2 autofluorescence, red 540/590 nm, 1 h; series mostly up to 91.3 µM. A digest of the protocol:
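Rose Bengal sodium served as the red fluorophore standard. HepG2 monolayers (overnight attachment, MEM with 10% FBS) were exposed to test compounds for 1 hr at 37 C and read at Ex 540/Em 590 nm.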

A short description of assay [3]: qHTS assay to test for compound auto fluorescence at 535 nm (green) in HepG2 cells (AID 720675). The conditions noted are these: green autofluorescence 485/535 nm, 1 h; series mostly up to 91.3 µM.
Assay [4] can be described thus: qHTS assay to test for compound auto fluorescence at 460 nm (blue) in HEK293 cells (AID 720678). As to conditions: blue autofluorescence 405/460 nm; series mostly up to 91.3 µM. Put shortly: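 HEK293, 2,000 cells/well, 10% dialyzed FBS; attach 4-5 hr 37C; pin compound or DMSO; o/n 37C/5% CO2; fluorescence 405/460 nm; triamterene-equivalent units.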
Assay [5] can be described thus: qHTS assay to test for compound auto fluorescence at 590 nm (red) in HEK293 cells (AID 720679). The conditions noted are these: red autofluorescence 540/590 nm; series mostly up to 91.3 µM. Put shortly: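 Intensity at 540nm excitation and 590nm emission is reported as Rose Bengal sodium-equivalent autofluorescence. Measurements followed overnight exposure (37C, 5% CO2) of HEK293 cells, 2,000 per well, to 23 nL compound.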

Assay [6] in a line: qHTS assay to test for compound auto fluorescence at 535 nm (green) in HEK293 cells (AID 720680). As to conditions: green autofluorescence 485/535 nm; series mostly up to 91.3 µM.
Assay [7] can be described thus: qHTS assay to test for compound auto fluorescence at 460 nm (blue) in HEK293 cell free culture (AID 720681). The conditions noted are these: cell-free medium, autofluorescence 405/460 nm (blue); series mostly up to 91.3 µM. A digest of the protocol: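 Test compounds were pinned into cell-free culture medium (DMEM with 10% FBS) and fluorescence was read directly at Ex/Em 405/460 nm. Signals were expressed as fluorescence equivalents of triamterene, with DMSO vehicle as control.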

Assay [8] in a line: qHTS assay to test for compound auto fluorescence at 535 nm (green) in HEK293 cell free culture (AID 720682). The conditions noted are these: cell-free medium, green autofluorescence 485/535 nm, stronger effect = higher value; series mostly up to 91.3 µM. Put shortly: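 Cell-free medium (DMEM, 10% FBS) receives compound or DMSO by pintool. Plate read directly at Ex 485/Em 535 nm. Signal converted to fluorescein equivalency.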

A short description of assay [9]: qHTS assay to test for compound auto fluorescence at 590 nm (red) in HEK293 cell free culture (AID 720683). As to conditions: cell-free medium autofluorescence, Ex540/Em590 red; series mostly up to 91.3 µM. Put shortly:
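Tox21 10K library compounds were pinned into cell-free DMEM with 10% FBS and fluorescence was read at excitation 540 nm. Activity is expressed as Rose Bengal sodium equivalency.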

Assay [10] in a line: qHTS assay to test for compound auto fluorescence at 590 nm (red) in HepG2 cell free culture (AID 720684). The conditions noted are these: cell-free medium autofluorescence, red 540/590 nm; series mostly up to 91.3 µM. A digest of the protocol: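 Red fluorescence (540 nm excitation, 590 nm emission) was measured after compound transfer into cell-free MEM supplemented with 10% FBS. Values are equivalencies against Rose Bengal sodium.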

Assay [11] in a line: qHTS assay to test for compound auto fluorescence at 460 nm (blue) in HepG2 cell free culture (AID 720685). The conditions noted are these: Cell-free culture medium, blue autofluorescence 405/460 nm; series mostly up to 91.3 µM. A digest of the protocol:
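Compound (23 nL) or DMSO pinned into cell-free MEM with 10% FBS; blue fluorescence read at 405/460 nm excitation/emission, expressed as auto-fluorescence equivalency to triamterene.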

Assay [12] in a line: qHTS assay to test for compound auto fluorescence at 535 nm (green) in HepG2 cell free culture (AID 720686). The conditions noted are these: Cell-free medium, green autofluorescence 485/535 nm; series mostly up to 91.3 µM.
Assay [13] can be described thus: qHTS assay to test for compound auto fluorescence at 460 nm (blue) in HepG2 cells (AID 720687). The conditions noted are these: autofluorescence 405/460 nm, 1 h; series mostly up to 91.3 µM. Put shortly:
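Cells (2,000/well in MEM with 10% FBS) attached overnight at 37 C, then were exposed to compound or DMSO for 1 hr at 37 C, 5% CO2. Fluorescence read at Ex/Em 405/460 nm, expressed as triamterene-equivalent signal.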

Assay [14] has as its target Glucocorticoid receptor (Homo sapiens) (UniProt P04150). Description: qHTS assay to identify small molecule agonists of the glucocorticoid receptor (GR) signaling pathway (AID 720691; active means well fitted activation curve with a large enough effect in the signal ratio in the repeat runs, not every such curve was filed as active; the % refers to the signal ratio). As to conditions: GR-bla HeLa, beta-lactamase reporter ratio, 18 h; series mostly up to 62.4 µM. Put shortly:
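GR-bla HeLa cells (beta-lactamase reporter under glucocorticoid response element) were plated 4 h at 37 C/5% CO2, given compounds in DMSO, and incubated 18 h at 37 C. LiveBLAzer B/G FRET substrate was added for 2 h at room temperature, then fluorescence intensity read.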

Assay [15] shares this target. Description: qHTS assay to identify small molecule antagonists of the glucocorticoid receptor (GR) signaling pathway (AID 720692; active means well fitted inhibition curve with a large enough effect in the signal ratio in the repeat runs, not every such curve was filed as active; the % refers to the signal ratio). As to conditions: GR-bla HeLa, beta-lactamase FRET ratio, dexamethasone-stimulated, 18 h; series mostly up to 58.5 µM. Put shortly: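 GR-bla HeLa cells (beta-lactamase reporter under glucocorticoid response element) were pre-plated 4 h at 37 C, treated with compounds plus 5 nM dexamethasone (final) for 18 h, then read by LiveBLAzer B/G FRET fluorescence after 2 h.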

Assay [16] is described as follows: qHTS assay for small molecules that induce genotoxicity in human embryonic kidney cells expressing luciferase-tagged ATAD5 - cell viability (AID 651634; calls by dose curve; further: nearly all actives have a fitted effect of over 25% in size; further: potency means the concentration at half of the fitted maximal effect). The conditions noted are these: HEK293T ATAD5-luc cells viability, CellTiter-Fluor, 15.5 h; series mostly up to 83.3 µM. Put shortly: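 HEK293T cells expressing luciferase-tagged ATAD5 were exposed to compound or DMSO for 15.5 hr at 37C, 5% CO2. Viability was then read as live-cell protease activity by CellTiter-Fluor fluorescence after 30 min at 37C.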

A short description of assay [17]: qHTS assay for small molecule disruptors of the mitochondrial membrane potential - cell viability (AID 720634; calls by dose curve; further: nearly all actives have a fitted effect of over 20% in size; further: potency means the concentration at half of the fitted maximal effect). As to conditions: HepG2 viability, ATP luminescence (CellTiter-Glo), 1 h; series mostly up to 83.2 µM. A digest of the protocol: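 HepG2 cells seeded overnight at 37 C, then exposed to compound or DMSO for 1 hr at 37 C, 5% CO2. m-MPI dye added, then CellTiter-Glo for 30 min at room temperature; viability read as ATP luminescence.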

Assay [18] in a line: qHTS assay for small molecule disruptors of the mitochondrial membrane potential (AID 720635). Further: potency means the concentration at half of the fitted maximal effect. The conditions noted are these: HepG2 mitochondrial membrane potential, Mito-MPS dye ratio; series mostly up to 83.2 µM. Put shortly: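 HepG2 cells (2,000/well) attached overnight at 37C, then took compound for 1 hr at 37C, 5% CO2. Mito-MPS dye was added for 30 min; fluorescence was read at 490/535 nm (monomers) and 540/590 nm (aggregates).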

Assay [19] can be described thus: qHTS assay for small molecule agonists of the p53 signaling pathway - cell viability (AID 651633; calls by dose curve;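 further: p53RE-bla HCT reporter cells with a stable beta-lactamase p53 reporter; nearly all actives have a fitted effect of over 30% in size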). The conditions noted are these: p53RE-bla HCT-116 viability, ATP luminescence, 16 h; series mostly up to 83.3 µM. A digest of the protocol:
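p53RE-bla cells, seeded at 4,000 per well and rested 5 h at 37 C/5% CO2, received compounds in DMSO for 16 h at 37 C. CellTiter-Glo was then added, and luminescence was read after 30 min at room temperature to gauge cytotoxicity.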

Where “and” joins values, the source holds several entries; their conditions need not be identical. Equal values may be shown once. Records with an inconclusive call do not appear. The source holds several records for some structures; these can differ, active in one and inactive in another. Calls of active or inactive are those of the source. Unless noted, the call rests on the fitted dose curve; in most records, active means well fitted curve in the direction sought with a large enough effect in the repeat runs; inconclusive means weak or mixed curves; inactive means no such curve, though single readings can be large; an effect the other way counts as inactive or inconclusive.

Chain of Glucocorticoid receptor (Homo sapiens) (P04150 whole entry, looked up): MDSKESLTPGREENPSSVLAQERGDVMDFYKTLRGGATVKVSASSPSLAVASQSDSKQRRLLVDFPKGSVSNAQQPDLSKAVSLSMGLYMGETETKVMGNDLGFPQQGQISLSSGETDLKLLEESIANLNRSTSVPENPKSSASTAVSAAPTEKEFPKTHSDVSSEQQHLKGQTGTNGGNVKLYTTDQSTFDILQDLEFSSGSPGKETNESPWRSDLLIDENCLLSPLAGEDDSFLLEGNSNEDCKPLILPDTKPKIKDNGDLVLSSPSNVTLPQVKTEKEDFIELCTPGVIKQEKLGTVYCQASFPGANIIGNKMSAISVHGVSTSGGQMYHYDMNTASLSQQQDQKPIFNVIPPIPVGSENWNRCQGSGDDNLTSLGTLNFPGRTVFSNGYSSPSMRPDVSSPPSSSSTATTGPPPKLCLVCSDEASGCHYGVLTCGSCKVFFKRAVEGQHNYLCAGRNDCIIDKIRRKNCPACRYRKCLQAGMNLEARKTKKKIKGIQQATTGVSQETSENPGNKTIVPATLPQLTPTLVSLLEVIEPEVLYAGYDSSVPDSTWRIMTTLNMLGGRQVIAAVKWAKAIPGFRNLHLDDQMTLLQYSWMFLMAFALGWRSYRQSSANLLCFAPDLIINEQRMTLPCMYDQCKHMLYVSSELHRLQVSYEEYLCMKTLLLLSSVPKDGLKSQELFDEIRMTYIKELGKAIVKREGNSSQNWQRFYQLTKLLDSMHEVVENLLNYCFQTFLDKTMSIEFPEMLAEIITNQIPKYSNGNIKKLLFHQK

Regarding `O=C(O)C(F)(F)C(F)(F)C(F)(F)C(F)(F)C(F)(F)C(F)(F)C(F)(F)C(F)(F)F`, the Potency result in [1], in assay [14] and in [15] was “inactive” each time. Moreover, the result in assay [2], in [3], in assay [4], in assay [5], in [6] and in [7] was inactive. In addition, the call in assay [8], in [9], in [10], in [11], in assay [12] and in assay [13] was inactive.

Regarding `CCc1cnc(C2=NC(C)(C(C)C)C(=O)N2)c(C(=O)O)c1` (stereo not given), the Potency entry in assay [1], in [16], in assay [17], in assay [18], in assay [14] and in assay [15] was “inactive” throughout. For the same compound, the outcome in assay [2], in assay [3], in [5], in assay [6], in assay [7] and in assay [8] was inactive. Moreover, the result in assay [9], in assay [10], in assay [11], in assay [12] and in [13] was inactive.

Regarding `CCCCCCCCCCCC[N+](C)(C)CCOc1ccccc1`, in assay [1], the Potency entry is “inactive”. Besides, the Potency in assay [16] was 29.8 µM (active) and 61.1 µM (active); in [17], “inactive and 68.6 µM (active)”; in [18], 26.6 µM (active) and 30.6 µM (active). Further, the result in [2], in [3], in [5], in assay [6], in assay [7] and in assay [8] was inactive. Besides, the compound was called inactive in assay [9], in [10], in assay [11] and in assay [13].

As to `O=C(O)COc1cc(Cl)c(Cl)cc1Cl`, the Potency result in assay [19], in [16], in [17], in assay [14] and in [15] was “inactive” in each case. The compound was classed as inactive in assay [2], in [3], in [4], in assay [5], in assay [6] and in assay [7]. For the same compound, the outcome in [8], in assay [9], in [10], in assay [11], in [12] and in assay [13] was inactive.

As to `CCCCCBr`, the Potency entry in [19], in assay [16], in assay [17], in [14] and in assay [15] was “inactive” throughout. Also, the call in [2], in assay [3], in assay [4], in assay [5], in assay [6] and in [7] was inactive. Also, the outcome in assay [8], in assay [9], in assay [10], in assay [11], in assay [12] and in [13] was inactive.

For `CCc1ccccc1N`, the Potency entry in assay [1], in assay [16], in assay [17] and in assay [14] was “inactive” each time. The outcome in assay [2], in assay [3], in [4], in assay [5], in assay [6] and in assay [8] was inactive. The result in assay [9], in [10], in assay [11], in assay [12] and in assay [13] was inactive.

For the origin of these results see PubChem BioAssay (Tox21).
